According to PubChem BioAssay (NCATS):
Results filed as inconclusive are left out. Entries that show only a call come without a potency. The source made the active and inactive calls. Unless noted, calls follow the shape of the dose curve; as a rule, active = well fitted curve in the direction sought with a large enough effect; inconclusive = small, poorly fitted or top-dose-only effect, or another doubt; inactive = no such curve, though single readings can be large; an effect the other way counts as inactive or inconclusive. Peptide text beside a SMILES is read from it.

Molecular target: Luciferin 4-monooxygenase (Photinus pyralis) (UniProt P08659)
Sequence (P08659 whole entry, looked up): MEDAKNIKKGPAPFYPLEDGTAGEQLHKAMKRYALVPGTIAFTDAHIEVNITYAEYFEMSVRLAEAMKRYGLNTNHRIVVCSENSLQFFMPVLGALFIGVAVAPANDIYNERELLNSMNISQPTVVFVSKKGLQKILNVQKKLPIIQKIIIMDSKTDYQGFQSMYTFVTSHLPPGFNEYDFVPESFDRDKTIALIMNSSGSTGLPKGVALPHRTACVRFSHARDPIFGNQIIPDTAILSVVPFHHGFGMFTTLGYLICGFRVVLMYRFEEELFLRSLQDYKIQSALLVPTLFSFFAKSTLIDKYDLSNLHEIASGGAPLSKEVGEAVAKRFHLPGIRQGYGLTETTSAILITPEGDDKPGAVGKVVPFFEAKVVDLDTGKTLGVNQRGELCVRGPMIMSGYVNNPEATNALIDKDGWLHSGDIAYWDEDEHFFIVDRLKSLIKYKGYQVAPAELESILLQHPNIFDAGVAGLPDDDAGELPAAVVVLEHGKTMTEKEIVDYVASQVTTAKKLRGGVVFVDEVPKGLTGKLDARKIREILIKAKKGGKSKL
Experiment: Biochemical firefly luciferase enzyme assay for NPC (AID 624030);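 also: purified P. pyralis luciferase at 10 nM with luciferin and ATP substrate; nearly all actives have a fitted effect of over 70% in size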
Conditions: purified P. pyralis luciferase, luminescence, 5 min; series mostly up to 58.6 µM
How it was run: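 Purified P. pyralis luciferase at 10 nM in 50 mM Tris Acetate (final), luminescence read within 5 minutes of enzyme addition to compounds. Activity normalised to PTC124 versus DMSO; concentration-response curves classed by r2, magnitude and activity.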

| SMILES | Potency |
| --- | --- |
| Nc1ccc(S(N)(=O)=O)cc1 | inactive |
| N[C@@H](Cc1cc(I)c(Oc2cc(I)c(O)c(I)c2)c(I)c1)C(=O)O | inactive |
| CS(=O)(=O)OCCCCOS(C)(=O)=O | inactive |
| CCc1nc(N)nc(N)c1-c1ccc(Cl)cc1 | inactive |
| COc1cc(OC)c(C(=O)CCCN2CCCC2)c(OC)c1 | inactive |
| CNC[C@H](O)c1ccc(O)c(O)c1 | inactive |
| COC(=O)[C@H](Cc1ccccc1)NC(=O)[C@@H](N)CC(=O)O (H-Asp-Phe-OMe) | inactive |
| CCCc1cc(=O)[nH]c(=S)[nH]1 | inactive |
| CC1(C)NC(=O)N(c2ccc([N+](=O)[O-])c(C(F)(F)F)c2)C1=O | inactive |
| Cc1ccc(C)c(OCCCC(C)(C)C(=O)O)c1 | inactive |
| COc1c2occc2cc2ccc(=O)oc12 | inactive |
| NS(=O)(=O)c1cc(C(=O)O)c(NCc2ccco2)cc1Cl | inactive |
| CCCCC(CC)COC(=O)C(C#N)=C(c1ccccc1)c1ccccc1 (configuration not stated) | inactive |

Test system: not listed separately
Experiment: S16 Schwann cell viability assay (CellTiter-Glo assay) (AID 624031); also: nearly all actives have a fitted effect of over 70% in size; also: potency is read from the fitted curve at half-maximal effect
Conditions: S16 rat Schwann cells viability, 24 h; series mostly up to 57.5 µM
How it was run: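 Native S16 Schwann cells (rat), serum-containing medium, overnight attachment then 24 h drug exposure at 37 °C/5% CO2. CellTiter-Glo ATP signal; normalized to cell-free and vehicle wells.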

| SMILES | Potency |
| --- | --- |
| Nc1ccc(S(N)(=O)=O)cc1 | inactive |
| N[C@@H](Cc1cc(I)c(Oc2cc(I)c(O)c(I)c2)c(I)c1)C(=O)O | inactive |
| CS(=O)(=O)OCCCCOS(C)(=O)=O | inactive |
| CCc1nc(N)nc(N)c1-c1ccc(Cl)cc1 | inactive |
| COc1cc(OC)c(C(=O)CCCN2CCCC2)c(OC)c1 | inactive |
| CNC[C@H](O)c1ccc(O)c(O)c1 | inactive |
| CN(C)c1ccc2nc3ccc(=[N+](C)C)cc-3sc2c1 | 4.05 µM (active) |
| COC(=O)[C@H](Cc1ccccc1)NC(=O)[C@@H](N)CC(=O)O (H-Asp-Phe-OMe) | inactive |
| CCCc1cc(=O)[nH]c(=S)[nH]1 | inactive |
| c1ccc2[nH]c(-c3cscn3)nc2c1 | inactive |
| CC1(C)NC(=O)N(c2ccc([N+](=O)[O-])c(C(F)(F)F)c2)C1=O | inactive |
| Cc1ccc(C)c(OCCCC(C)(C)C(=O)O)c1 | inactive |
| COc1c2occc2cc2ccc(=O)oc12 | inactive |
| NS(=O)(=O)c1cc(C(=O)O)c(NCc2ccco2)cc1Cl | inactive |
| CCCCC(CC)COC(=O)C(C#N)=C(c1ccccc1)c1ccccc1 (configuration not stated) | inactive |

Test system: not listed separately
Experiment: S16 Schwann cell PMP22 intronic element firefly luciferase assay (AID 624032); also: nearly all actives have a fitted effect of over 30% in size; also: potency is read from the fitted curve at half-maximal effect
Conditions: S16 rat Schwann cells, PMP22 element FLuc, 24 h; series mostly up to 57.5 µM
How it was run: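 Rat S16 Schwann cells stably carrying firefly luciferase driven by a PMP22 intronic element, in 10% FBS, treated 24 h at 37 C. ONE-Glo luminescence normalized to PTC124 control and DMSO (0%); curves classed by r2, magnitude and activity.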

| SMILES | Potency |
| --- | --- |
| Nc1ccc(S(N)(=O)=O)cc1 | inactive |
| N[C@@H](Cc1cc(I)c(Oc2cc(I)c(O)c(I)c2)c(I)c1)C(=O)O | inactive |
| CS(=O)(=O)OCCCCOS(C)(=O)=O | inactive |
| CCc1nc(N)nc(N)c1-c1ccc(Cl)cc1 | inactive |
| COc1cc(OC)c(C(=O)CCCN2CCCC2)c(OC)c1 | inactive |
| CNC[C@H](O)c1ccc(O)c(O)c1 | inactive |
| CN(C)c1ccc2nc3ccc(=[N+](C)C)cc-3sc2c1 | inactive |
| COC(=O)[C@H](Cc1ccccc1)NC(=O)[C@@H](N)CC(=O)O (H-Asp-Phe-OMe) | inactive |
| CCCc1cc(=O)[nH]c(=S)[nH]1 | inactive |
| c1ccc2[nH]c(-c3cscn3)nc2c1 | inactive |
| CCN(CC)C(=S)SSC(=S)N(CC)CC | 4.55 µM (active) |
| Cc1ccc(C)c(OCCCC(C)(C)C(=O)O)c1 | inactive |
| COc1c2occc2cc2ccc(=O)oc12 | inactive |
| NS(=O)(=O)c1cc(C(=O)O)c(NCc2ccco2)cc1Cl | inactive |

Test system: not listed separately
Experiment: S16 Schwann cell PMP22 intronic element beta-lactamase assay (AID 624044; calls by dose curve; also: nearly all actives have a fitted effect of over 15% in size; also: potency is read from the fitted curve at half-maximal effect)
Conditions: S16 rat Schwann cells, PMP22 element beta-lactamase FRET, 24 h; series mostly up to 38.3 µM
How it was run: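 Beta-lactamase reporter under a PMP22 intronic regulatory element in stable S16 rat Schwann cells; 24 h compound exposure. 460 nm blue signal normalized between DMSO (0%) and potassium clavulanate, with 535 nm FRET tracking viability; curves classed by r2 and response.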

| SMILES | Potency |
| --- | --- |
| Nc1ccc(S(N)(=O)=O)cc1 | inactive |
| N[C@@H](Cc1cc(I)c(Oc2cc(I)c(O)c(I)c2)c(I)c1)C(=O)O | inactive |
| CS(=O)(=O)OCCCCOS(C)(=O)=O | inactive |
| CCc1nc(N)nc(N)c1-c1ccc(Cl)cc1 | 9.99 µM (active) |
| c1ccc2[nH]c(-c3cscn3)nc2c1 | inactive |
| CC1(C)NC(=O)N(c2ccc([N+](=O)[O-])c(C(F)(F)F)c2)C1=O | inactive |
| Cc1ccc(C)c(OCCCC(C)(C)C(=O)O)c1 | inactive |
| COc1c2occc2cc2ccc(=O)oc12 | inactive |
| NS(=O)(=O)c1cc(C(=O)O)c(NCc2ccco2)cc1Cl | inactive |
| CCCCC(CC)COC(=O)C(C#N)=C(c1ccccc1)c1ccccc1 (configuration not stated) | inactive |
